# Source: PubChem BioAssay (NCATS)
# Values without a mark were called inactive. Records with an inconclusive call do not appear. Activity calls are given as the source filed them. Unless noted, calls come from the whole dose curve; as a rule, active = well fitted curve in either direction with a large enough effect (not every such curve was filed as active); inconclusive = small, poorly fitted or top-dose-only effect, or another doubt; inactive = flat fitted curve, though single readings scatter.
# Legend:
# [1] = molecular target: Lysosomal acid glucosylceramidase (Homo sapiens) (UniProt P04062); test: Glucocerebrosidase-p2 (AID 348; in the data active = potency below about 10 µM; note: potency is the fitted concentration of half-maximal effect); conditions: purified GBA, blue fluorogenic substrate, 40 min
# Summary of the method: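 Compounds titrated from 0.6 nM upwards against 0.2 nM enzyme in pH 5.9 citric acid/KH2PO4, taurocholate, tween-20; blue fluorogenic substrate 80 uM, 40 min room temperature, stopped and read Ex 365/Em 440 for AC50.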
# [2] = AP1 Signaling Pathway (AID 357); conditions: ME-180 AP-1-bla reporter, EGF-induced, beta-lactamase ratio, 5 h; at 7.69 µM (top of the series) unless noted;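 note: ME-180 reporter cells stimulated with EGF at its EC50 level; % is set by controls: 0 for no effect and ±100 for the full control effect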
# Summary of the method: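 AP-1-bla ME-180 cells, Opti-MEM + 0.5% dialyzed FBS, plated overnight 37 °C. Cpd titration + EC50 EGF, 5 h 37 °C. CCF4 2.5 h RT; ex 405, em 460/530 ratio → %activity, AC50.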
# [3] = molecular target: Cytochrome P450 1A2 (Homo sapiens) (UniProt P05177); test: p450-cyp1a2 (AID 410; calls by dose curve; note: potency is the fitted concentration of half-maximal effect;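 for activity change, negative = inhibition: -100% = full effect of reference inhibitor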); conditions: recombinant CYP1A2, luciferin-ME demethylation, luminescence; series mostly up to 11.4 µM
# Summary of the method: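 20nM CYP1A2 with 100uM Luciferin-ME (at Km) in 100mM KPO4; compound preincubated 10 min, NADPH regeneration added, 60 min at room temperature. Luciferin quantified by luminescence after detection reagent; normalized to 57 uM furafylline.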
# [4] = NFAT Signaling Pathway (AID 444); conditions: Jurkat NFAT-bla M1, carbachol, beta-lactamase ratio, 5 h; at 7.69 µM (top of the series) unless noted;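 note: carbachol stimulus at about its EC50 of 1 µM final; % is set by controls: 0 for no effect and ±100 for the full control effect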
# Summary of the method: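 Read-out: CCF4 FRET ratio (460 nm/530 nm) after 1 h RT dye loading, used for %activity and AC50 from titration series. Cells: Jurkat NFAT-β-lactamase/M1 line, treated with compound plus 1 uM carbachol for 5 h, 37 °C.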
# [5] = Stat Signaling Pathway (AID 446); conditions: ME-180 SIE beta-lactamase reporter, IL-6 stimulated, 5 h; at 7.69 µM (top of the series) unless noted;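 note: ME-180 cervical cancer cells given 40 pM IL-6 alongside compound; SIE-controlled beta-lactamase reporter measured as 460/530 nm FRET emission ratio; % is set by controls: 0 for no effect and ±100 for the full control effect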
# Summary of the method: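 ME-180 cells carrying a SIE-driven beta-lactamase reporter are stimulated with 40 pM IL-6 for 5 h at 37C in the presence of compound. The 460/530 nm FRET substrate ratio is read after 2.5 h at RT. Data are normalised to 300 pM IL-6 and to 125 nM JAK inhibitor controls.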
# [6] = molecular target: Glucocorticoid receptor (Homo sapiens) (UniProt P04150); test: GR-GFP Redistribution (AID 450;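 active = compounds whose dose series gives a full or clear partial fitted curve of increased nuclear translocation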; note: potency is the fitted concentration of half-maximal effect); conditions: U2OS GR-GFP nuclear translocation, laser cytometry, 2 h
# [7] = molecular target: Mitogen-activated protein kinase 10 (Mus musculus) (UniProt Q61831); test: JNK3 AlphaScreen Assay (AID 530); conditions: JNK3 lysate, c-Jun phosphorylation; series mostly up to 11.4 µM;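 note: kinase came from lysate of stimulated human HepG2 cells; signal reports phosphorylation of biotinylated GST-cJun 1-79 at Ser73 with 10 µM ATP; % is set by controls: 0 for no effect and ±100 for the full control effect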
# Summary of the method: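 Compound titrations were preincubated 15 minutes at room temperature with substrate, antibody and pre-activated JNK3-containing HepG2 lysate. Reactions were started with 10 uM ATP and stopped with EDTA-containing bead buffer for AlphaScreen detection.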
# [8] = molecular target: 3',5'-cyclic-AMP phosphodiesterase 4B (Homo sapiens) (UniProt Q07343); test: qHTS Assay for Inhibitors of PDE-IV (AID 607; active = well fitted activation curve with a large enough effect in the main read-out, with a control signal flat, not every such curve was filed as active; note: % of control where 0% means no effect); conditions: HEK293 ACTOne CNG channel cells, membrane potential fluorescence; series mostly up to 22.9 µM
# Summary of the method: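 HEK293 ACTOne cells with CNG channel (1000/well), endogenous PDE4; membrane potential dye, compounds up to 22.9 uM final. Fluorescence Ex 535/Em 590; RO 20-1724 (100 uM final) as reference.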
# [9] = qHTS Assay for Identification of Small Molecule Agonists for Hypoxia Response Element Signaling Pathway (AID 914; active = well fitted activation curve with a large enough effect in the signal ratio, with a control signal flat, not every such curve was filed as active; the % refers to the signal ratio; note: % of control where 0% means no effect); conditions: ME-180 (cervical carcinoma) HRE-bla reporter, beta-lactamase ratio, CoCl2, 17 h; activation: stronger effect = higher value
# Summary of the method: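 Cells were plated overnight, pin-dosed with compound in a titration series, co-stimulated with EC50 CoCl2 and incubated 17 hours at 37 degrees Celsius. CCF4 substrate was then loaded, and AC50 values came from the 460nm/530nm ratio.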
# [10] = molecular target: Glucocorticoid receptor (Homo sapiens) (UniProt P04150); test: GR-EFC Redistribution (AID 451; calls by dose curve; note: potency is the fitted concentration of half-maximal effect); conditions: CHO-K1 GR-EFC translocation, beta-gal luminescence, 2 h
# Summary of the method: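 Translocation of GR-ED fusion to nuclear EA restores b-gal, read by luminescence after 1 h room-temperature detection. Engineered CHO-K1 biosensor cells, 1,000/well, exposed 2 h at 37 C to titrations up to 46 uM final.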
# [11] = molecular target: Cytochrome P450 2C9 (Homo sapiens) (UniProt P11712); test: qHTS Assay for Inhibitors and Substrates of Cytochrome P450 2C9 (AID 883; active = well fitted curve in the direction sought with a large enough effect; an effect the other way counts as inactive or inconclusive; note: potency is the fitted concentration of half-maximal effect; nearly all actives have a fitted effect of over 60% in size); conditions: recombinant CYP2C9, luciferin-H luminescence, 60 min; series mostly up to 11.4 µM
# Summary of the method: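 Luminescent read-out of deoxyluciferin hydroxylation, normalized to 57uM sulphaphenazole (AC100). Reaction: 10nM enzyme, 100uM Luciferin-H (equal to KM), 25mM KPO4, 10 min compound preincubation, then 60 min with NADPH regeneration, both at 37C.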
# [12] = molecular target: Cytochrome P450 3A4 (Homo sapiens) (UniProt P08684); test: qHTS Assay for Inhibitors and Substrates of Cytochrome P450 3A4 (AID 884; active = well fitted curve in the direction sought with a large enough effect; an effect the other way counts as inactive or inconclusive; note: nearly all actives have a fitted effect of over 50% in size; note: potency is the fitted concentration of half-maximal effect); conditions: recombinant CYP3A4, Luciferin-PPXE luminescence; series mostly up to 57.1 µM
# Summary of the method: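 20 nM human CYP3A4 with 25 uM Luciferin-PPXE (at KM) in 200 mM KPO4, preincubated 10 min with compound; NADPH regeneration started a 60 min RT reaction. Luciferin detected by luminescence, normalized to 57 uM ketoconazole as full inhibition.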
# [13] = molecular target: Cytochrome P450 3A4 (Homo sapiens) (UniProt P08684); test: qHTS Assay for Activators of Cytochrome P450 3A4 (AID 885; active = well fitted curve in the direction sought with a large enough effect; an effect the other way counts as inactive or inconclusive; note: nearly all actives have a fitted effect of over 65% in size); conditions: recombinant CYP3A4, Luciferin-PPXE luminescence, 60 min; series mostly up to 11.4 µM
# Summary of the method: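 Human CYP3A4 (20 nM) with Luciferin-PPXE at 25 uM (its KM) in 200 mM KPO4; 10 min compound preincubation, then NADPH regeneration and 60 min reaction at RT. Luciferin read by luminescence; normalized to 57 uM ketoconazole full inhibition.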
# [14] = molecular target: Cytochrome P450 2D6 (Homo sapiens) (UniProt P10635); test: qHTS Assay for Inhibitors and Substrates of Cytochrome P450 2D6 (AID 891; active = well fitted curve in the direction sought with a large enough effect; an effect the other way counts as inactive or inconclusive; note: potency is the fitted concentration of half-maximal effect; nearly all actives have a fitted effect of over 60% in size); conditions: recombinant CYP2D6, luciferin-ME EGE luminescence; series mostly up to 11.4 µM
# Summary of the method: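 Human CYP2D6 (5 nM) with 30 uM Luciferin-ME EGE (at Km) in 100 mM KPO4, compound preincubated 10 min, then NADPH regeneration system for 60 min at room temperature. Luciferin read by luminescence; normalized to 1.43 uM quinidine.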
# [15] = qHTS profiling for inhibitors of Plasmodium falciparum proliferation (AID 504749; active = well fitted curve in the direction sought with a large enough effect; an effect the other way counts as inactive or inconclusive; note: potency is the fitted concentration of half-maximal effect;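 for activity, negative = inhibition: 0% = DMSO vehicle and full inhibition = artemisinin control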; for all read-outs here: nearly all actives have a fitted effect of over 60% in size); conditions: P. falciparum in erythrocytes, SYBR Green DNA, 72 h; for activity, negative = inhibition: at 28.7 µM (top of the series)
# Summary of the method: (§1)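 Infected RBCs, 0.3% parasitemia/2.5% Hct final; cpd 72 h, 37 C, 5% CO2; lysis buffer with saponin/triton/SYBR Green I, o/n RT dark; FI 485/535; norm. to artemisinin (0.29 uM) and DMSO.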
# [16] = test system: CP192; test: as above; conditions: P. falciparum in erythrocytes, SYBR Green DNA, 72 h; series mostly up to 28.7 µM
# Summary of the method: as §1
# [17] = test system: CP194; test: as above; conditions: P. falciparum in erythrocytes, SYBR Green DNA, 72 h; series mostly up to 28.7 µM
# Summary of the method: as §1
# [18] = test system: CP203; test: as above; conditions: P. falciparum in erythrocytes, SYBR Green DNA, 72 h; series mostly up to 28.7 µM
# Summary of the method: as §1
# [19] = test system: W2; test: as above; conditions: P. falciparum in erythrocytes, SYBR Green DNA, 72 h; series mostly up to 28.7 µM
# Summary of the method: as §1
# Sequence of Lysosomal acid glucosylceramidase (Homo sapiens) (P04062 whole entry, looked up): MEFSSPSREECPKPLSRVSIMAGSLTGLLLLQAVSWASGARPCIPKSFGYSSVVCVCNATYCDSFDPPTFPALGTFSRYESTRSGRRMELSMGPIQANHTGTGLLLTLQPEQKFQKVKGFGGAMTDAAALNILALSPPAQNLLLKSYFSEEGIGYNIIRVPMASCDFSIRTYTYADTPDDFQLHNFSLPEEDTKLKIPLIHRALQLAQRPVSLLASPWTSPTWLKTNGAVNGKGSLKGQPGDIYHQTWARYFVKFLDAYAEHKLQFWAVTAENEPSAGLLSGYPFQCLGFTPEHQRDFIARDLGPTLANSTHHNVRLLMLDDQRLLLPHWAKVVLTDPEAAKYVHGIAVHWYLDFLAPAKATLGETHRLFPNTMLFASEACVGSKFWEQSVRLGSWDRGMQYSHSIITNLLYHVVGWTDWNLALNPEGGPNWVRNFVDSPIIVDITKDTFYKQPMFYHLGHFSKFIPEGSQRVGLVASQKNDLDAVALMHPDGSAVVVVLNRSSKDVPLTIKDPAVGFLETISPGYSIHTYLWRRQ
# Sequence of Cytochrome P450 1A2 (Homo sapiens) (P05177 whole entry, looked up): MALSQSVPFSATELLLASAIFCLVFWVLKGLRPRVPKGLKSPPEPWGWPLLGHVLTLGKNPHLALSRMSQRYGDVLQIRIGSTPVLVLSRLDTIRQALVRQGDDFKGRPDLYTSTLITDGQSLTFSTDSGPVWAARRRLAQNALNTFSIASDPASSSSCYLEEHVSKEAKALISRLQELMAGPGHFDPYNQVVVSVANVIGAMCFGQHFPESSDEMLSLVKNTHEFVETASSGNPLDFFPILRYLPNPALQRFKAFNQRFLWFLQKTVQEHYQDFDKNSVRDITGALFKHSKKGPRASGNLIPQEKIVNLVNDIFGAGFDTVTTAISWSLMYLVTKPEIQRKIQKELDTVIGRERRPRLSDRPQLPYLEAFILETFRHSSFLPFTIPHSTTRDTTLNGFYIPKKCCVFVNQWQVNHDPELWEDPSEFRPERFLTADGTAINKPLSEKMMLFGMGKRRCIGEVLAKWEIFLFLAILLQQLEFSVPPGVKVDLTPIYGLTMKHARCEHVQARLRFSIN
# Sequence of Glucocorticoid receptor (Homo sapiens) (P04150 whole entry, looked up, the tested form may be a part): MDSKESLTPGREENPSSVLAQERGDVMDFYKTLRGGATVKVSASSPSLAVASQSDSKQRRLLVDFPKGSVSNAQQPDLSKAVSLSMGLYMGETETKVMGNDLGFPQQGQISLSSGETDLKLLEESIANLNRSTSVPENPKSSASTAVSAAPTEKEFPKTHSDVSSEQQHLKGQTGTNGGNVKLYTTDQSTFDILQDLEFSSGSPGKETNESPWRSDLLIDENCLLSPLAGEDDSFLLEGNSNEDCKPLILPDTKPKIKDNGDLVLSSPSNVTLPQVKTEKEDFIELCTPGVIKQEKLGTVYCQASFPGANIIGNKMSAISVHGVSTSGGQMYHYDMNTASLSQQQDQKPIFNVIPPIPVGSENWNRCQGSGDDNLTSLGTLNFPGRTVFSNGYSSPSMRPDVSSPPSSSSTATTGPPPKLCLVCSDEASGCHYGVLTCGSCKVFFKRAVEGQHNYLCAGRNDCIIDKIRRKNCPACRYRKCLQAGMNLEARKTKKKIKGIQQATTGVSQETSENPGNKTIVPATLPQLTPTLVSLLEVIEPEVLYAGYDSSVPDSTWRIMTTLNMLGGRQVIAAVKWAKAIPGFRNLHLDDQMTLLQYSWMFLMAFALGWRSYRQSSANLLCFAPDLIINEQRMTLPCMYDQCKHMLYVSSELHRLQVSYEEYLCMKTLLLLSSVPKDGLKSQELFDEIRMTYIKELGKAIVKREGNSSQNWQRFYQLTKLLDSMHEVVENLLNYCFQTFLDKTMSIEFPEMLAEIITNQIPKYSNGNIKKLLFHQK
# Sequence of 3',5'-cyclic-AMP phosphodiesterase 4B (Homo sapiens) (Q07343 whole entry, looked up): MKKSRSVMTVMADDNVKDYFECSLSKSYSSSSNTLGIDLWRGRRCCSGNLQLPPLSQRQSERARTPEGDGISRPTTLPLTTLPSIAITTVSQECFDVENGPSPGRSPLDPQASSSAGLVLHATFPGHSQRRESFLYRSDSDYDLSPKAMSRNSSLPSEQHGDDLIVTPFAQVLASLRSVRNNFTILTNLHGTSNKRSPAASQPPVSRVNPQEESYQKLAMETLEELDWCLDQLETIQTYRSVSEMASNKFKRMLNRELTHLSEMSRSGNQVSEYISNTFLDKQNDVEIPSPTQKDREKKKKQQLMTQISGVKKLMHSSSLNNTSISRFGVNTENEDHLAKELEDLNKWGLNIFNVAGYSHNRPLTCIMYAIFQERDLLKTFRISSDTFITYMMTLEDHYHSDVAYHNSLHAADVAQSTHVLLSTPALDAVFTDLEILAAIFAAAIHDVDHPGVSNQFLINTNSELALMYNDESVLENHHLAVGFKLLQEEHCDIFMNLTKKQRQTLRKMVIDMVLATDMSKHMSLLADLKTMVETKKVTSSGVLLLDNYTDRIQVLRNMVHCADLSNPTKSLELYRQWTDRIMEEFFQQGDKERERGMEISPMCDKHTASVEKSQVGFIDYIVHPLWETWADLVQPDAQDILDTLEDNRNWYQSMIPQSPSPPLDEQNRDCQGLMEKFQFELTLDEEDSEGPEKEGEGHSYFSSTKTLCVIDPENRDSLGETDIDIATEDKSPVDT
# Sequence of Cytochrome P450 3A4 (Homo sapiens) (P08684 whole entry, looked up): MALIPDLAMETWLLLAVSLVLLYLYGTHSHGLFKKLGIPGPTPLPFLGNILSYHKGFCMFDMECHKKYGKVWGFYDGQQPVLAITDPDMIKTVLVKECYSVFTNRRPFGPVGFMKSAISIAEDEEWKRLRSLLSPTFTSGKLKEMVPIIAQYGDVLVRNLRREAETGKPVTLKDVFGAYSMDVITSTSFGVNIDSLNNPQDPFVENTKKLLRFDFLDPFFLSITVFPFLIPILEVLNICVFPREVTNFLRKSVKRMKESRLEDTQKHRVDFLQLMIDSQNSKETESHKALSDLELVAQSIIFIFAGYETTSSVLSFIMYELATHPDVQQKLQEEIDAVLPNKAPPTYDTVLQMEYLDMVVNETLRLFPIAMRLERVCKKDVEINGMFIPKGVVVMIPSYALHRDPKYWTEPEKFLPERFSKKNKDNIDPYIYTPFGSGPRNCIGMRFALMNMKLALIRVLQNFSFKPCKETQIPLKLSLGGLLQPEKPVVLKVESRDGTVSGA
# Sequence of Cytochrome P450 2D6 (Homo sapiens) (P10635 whole entry, looked up): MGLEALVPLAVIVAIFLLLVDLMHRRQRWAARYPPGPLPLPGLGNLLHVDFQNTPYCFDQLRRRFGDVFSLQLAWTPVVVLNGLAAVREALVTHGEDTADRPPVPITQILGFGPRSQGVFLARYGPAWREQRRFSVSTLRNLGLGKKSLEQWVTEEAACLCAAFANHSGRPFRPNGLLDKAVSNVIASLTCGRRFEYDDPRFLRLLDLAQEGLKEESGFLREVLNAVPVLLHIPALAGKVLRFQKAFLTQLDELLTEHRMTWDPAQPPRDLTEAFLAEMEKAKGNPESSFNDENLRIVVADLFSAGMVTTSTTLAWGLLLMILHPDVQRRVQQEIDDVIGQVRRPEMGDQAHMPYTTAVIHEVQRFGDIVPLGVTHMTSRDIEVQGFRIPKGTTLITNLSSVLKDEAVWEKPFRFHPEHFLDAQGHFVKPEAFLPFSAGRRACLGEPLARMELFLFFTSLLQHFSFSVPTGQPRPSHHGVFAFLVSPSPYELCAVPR
# Sequence of Cytochrome P450 2C9 (Homo sapiens) (P11712 whole entry, looked up): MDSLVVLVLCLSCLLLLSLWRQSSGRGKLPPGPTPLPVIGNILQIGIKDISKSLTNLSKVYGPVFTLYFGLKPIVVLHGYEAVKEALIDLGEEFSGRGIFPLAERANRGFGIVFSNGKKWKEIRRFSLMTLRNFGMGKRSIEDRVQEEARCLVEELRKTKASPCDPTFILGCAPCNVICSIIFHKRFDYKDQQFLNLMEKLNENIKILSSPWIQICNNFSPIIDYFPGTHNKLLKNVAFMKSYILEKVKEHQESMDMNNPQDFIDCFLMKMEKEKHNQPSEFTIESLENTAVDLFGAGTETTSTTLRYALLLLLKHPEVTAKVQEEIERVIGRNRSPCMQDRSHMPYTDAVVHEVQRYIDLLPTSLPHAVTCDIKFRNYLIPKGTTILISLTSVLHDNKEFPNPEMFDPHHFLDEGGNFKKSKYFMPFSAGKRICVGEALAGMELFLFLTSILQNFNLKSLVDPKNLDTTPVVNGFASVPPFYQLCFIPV
smiles,measurement,setting,value
Cc1ccc(S(=O)(=O)Oc2cc(S(=O)(=O)O)cc3cc(S(=O)(=O)O)cc(N)c23)cc1,Potency,[1],> 11.4 µM
same,"activity change, negative = inhibition",[2],8.2%
same,Potency,[3],2 µM (active)
same,"activity change, negative = inhibition",[4],1.61%
same,"activity, negative = inhibition",[5],11.7%
same,Potency,[6],> 46 µM
same,Potency,[7],inactive
same,Potency,[8],inactive
same,activation,[9],-7.4%
C[C@@]12CCC(=O)C=C1CC[C@H]1[C@@H]2[C@@H](O)C[C@]2(C)[C@@H]1CC[C@@]2(O)C(=O)CO,Potency,[1],> 11.4 µM
same,"activity change, negative = inhibition",[2],-10.2%
same,Potency,[3],inactive
same,"activity change, negative = inhibition",[4],14%
same,"activity, negative = inhibition",[5],4.86%
same,Potency,[7],inactive
same,Potency,[8],inactive
COc1cc(-c2[o+]c3cc(O)cc(O)c3cc2O)cc(O)c1O,Potency,[1],> 11.4 µM
same,"activity change, negative = inhibition",[2],19.4%
same,"activity change, negative = inhibition",[3],-19.9% [at 2.29 µM]
same,"activity change, negative = inhibition",[4],20.3%
same,"activity, negative = inhibition",[5],0.423%
same,Potency,[7],inactive
same,Potency,[8],inactive
NC(N)=NC(N)=Nc1ccc(S(N)(=O)=O)cc1,Potency,[1],> 11.4 µM
same,"activity change, negative = inhibition",[2],3.63%
same,Potency,[3],inactive
same,"activity change, negative = inhibition",[4],3.86%
same,Potency,[6],> 46 µM
same,Potency,[10],> 9.22 µM
same,Potency,[7],inactive
same,Potency,[8],inactive
N[C@@](CCc1ccccc1)(C(=O)O)c1ccccc1,Potency,[1],> 11.4 µM
same,"activity change, negative = inhibition",[2],4.96%
same,Potency,[3],inactive
same,"activity change, negative = inhibition",[4],3.42%
same,Potency,[6],> 46 µM
same,Potency,[10],> 9.22 µM
same,Potency,[7],inactive
same,Potency,[8],inactive
Cc1c2cnccc2c(C)c2c1c1ccccc1n2CCOC(=O)c1ccccc1,Potency,[1],> 11.4 µM
same,"activity change, negative = inhibition",[2],2.26%
same,Potency,[3],0.0794 µM (active)
same,"activity change, negative = inhibition",[4],-4.41%
same,Potency,[6],> 46 µM
same,Potency,[10],> 9.22 µM
same,Potency,[7],inactive
same,Potency,[8],inactive
same,Potency,[11],3.16 µM (active)
same,Potency,[12],631 nM (active)
same,Potency,[13],inactive
same,Potency,[14],3.16 µM (active)
COc1ccc(C(=O)N2CCC3(CCCN(C(=O)Nc4cccc(F)c4)C3)CC2)cc1,Potency,[1],> 11.4 µM
same,"activity change, negative = inhibition",[2],-10.3%
same,Potency,[3],20 µM (active)
same,"activity change, negative = inhibition",[4],5.86%
same,"activity, negative = inhibition",[5],-13.8%
same,Potency,[10],> 46 µM
same,Potency,[7],inactive
same,Potency,[13],inactive
same,activation,[9],-19.5%
Cc1ccc(N(Cc2ccccc2)Cc2ccccc2)cc1,Potency,[1],> 11.4 µM
same,"activity change, negative = inhibition",[2],4.21%
same,"activity change, negative = inhibition",[3],-24.2% [at 2.29 µM]
same,"activity change, negative = inhibition",[4],-17.4%
same,Potency,[6],> 46 µM
same,Potency,[10],> 9.22 µM
same,Potency,[7],inactive
same,Potency,[8],inactive
N[C@@H](Cc1ccccc1)C(=O)O,Potency,[1],> 11.4 µM
same,"activity change, negative = inhibition",[2],3.61%
same,Potency,[3],inactive
same,"activity change, negative = inhibition",[4],14.5%
same,"activity, negative = inhibition",[5],12.6%
same,Potency,[7],inactive
same,Potency,[8],inactive
same,Potency,[12],inactive
same,"activity, negative = inhibition",[15]; parasite line A,4.49%
same,"activity, negative = inhibition",[15]; parasite line B,-0.635%
same,Potency,[16],inactive
same,Potency,[17],inactive
same,Potency,[18],inactive
same,Potency,[19],inactive
CCC(=O)OCN1C(=O)C=CC1=O,Potency,[1],> 11.4 µM
same,"activity change, negative = inhibition",[2],-2.18%
same,Potency,[3],3.16 µM (active)
same,"activity change, negative = inhibition",[4],-27.8%
same,Potency,[6],> 46 µM
same,Potency,[10],> 9.22 µM
same,Potency,[7],inactive
same,Potency,[8],inactive
c1c[nH]c(CN2CCOCC2)n1,Potency,[1],> 11.4 µM
same,"activity change, negative = inhibition",[2],6.52%
same,Potency,[3],inactive
same,"activity change, negative = inhibition",[4],6.99%
same,Potency,[6],> 46 µM
same,Potency,[10],> 9.22 µM
same,Potency,[7],inactive
same,Potency,[8],inactive
CC1=NN(c2ccc(S(=O)(=O)O)cc2)C(=O)/C1=C\c1ccc(Cl)cc1,Potency,[1],> 11.4 µM
same,"activity change, negative = inhibition",[2],3.84%
same,"activity change, negative = inhibition",[3],-8.9% [at 2.29 µM]
same,"activity change, negative = inhibition",[4],7.84%
same,"activity, negative = inhibition",[5],-1.78%
same,Potency,[7],inactive
same,Potency,[8],inactive
O=C(O)[C@@H](S)[C@H](S)C(=O)O,Potency,[1],> 11.4 µM
same,"activity change, negative = inhibition",[2],8.2%
same,Potency,[3],inactive
same,"activity change, negative = inhibition",[4],-7.29%
same,Potency,[6],> 46 µM
same,Potency,[10],> 9.22 µM
same,Potency,[8],inactive
same,Potency,[15]; parasite line A,10 µM (active)
same,Potency,[15]; parasite line B,7.08 µM (active)
same,Potency,[16],12 µM (active)
same,Potency,[17],15.1 µM (active)
same,Potency,[18],10.7 µM (active)
same,Potency,[19],3.38 µM (active)
N/C(=N\O)c1cn([C@@H]2O[C@@H](CO)[C@H](O)[C@@H]2O)c2ncnc(NO)c12,Potency,[1],> 11.4 µM
same,"activity change, negative = inhibition",[2],5.84%
same,"activity change, negative = inhibition",[3],-18.7% [at 2.29 µM]
same,"activity change, negative = inhibition",[4],19.5%
same,Potency,[6],> 46 µM
same,Potency,[10],> 9.22 µM
same,Potency,[7],inactive
same,Potency,[8],inactive
